This note sets out measurements from PubChem BioAssay AID624125 (The Scripps Research Institute Molecular Screening Center, 2012).

Values joined by “and” are separate entries in the source; they are usually repeats but may differ in a detail not shown here. Equal entries are not always repeated. The whole screen tested about 360,000 compounds, of which about 2,600 (0.72%) were called active.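 Rule for the calls: active = inhibition above its plate's cutoff, the mean inhibition of sample wells plus 3 SD (cut at about 27% in these data); inactive = the rest.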 Shown is part of a subset that was picked to be rich in actives.

Muscarinic acetylcholine receptor M4 (Homo sapiens), sequence (P08173 whole entry, looked up): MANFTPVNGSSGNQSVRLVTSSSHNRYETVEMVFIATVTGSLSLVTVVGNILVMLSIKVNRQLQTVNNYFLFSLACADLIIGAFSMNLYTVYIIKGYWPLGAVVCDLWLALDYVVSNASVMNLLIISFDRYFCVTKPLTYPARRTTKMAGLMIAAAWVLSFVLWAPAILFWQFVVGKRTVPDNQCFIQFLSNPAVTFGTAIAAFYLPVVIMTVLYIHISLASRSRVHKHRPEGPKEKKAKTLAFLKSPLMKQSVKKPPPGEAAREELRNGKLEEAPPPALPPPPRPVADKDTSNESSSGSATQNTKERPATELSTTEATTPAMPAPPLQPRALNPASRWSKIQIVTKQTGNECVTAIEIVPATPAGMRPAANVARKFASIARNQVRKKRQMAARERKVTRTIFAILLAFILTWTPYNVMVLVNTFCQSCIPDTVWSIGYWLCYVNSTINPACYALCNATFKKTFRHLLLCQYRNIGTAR

This assay concerns the target Muscarinic acetylcholine receptor M4 (Homo sapiens) (UniProt P08173). The assay is described as follows: CHRM4 blockers of acetylcholine calcium response – CHO cells, Fluo-8 calcium fluorescence, primary screen (AID 624125).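 Note: 0% = acetylcholine EC80 with DMSO and 100% = DMSO without agonist.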 To be noted: CHO-hM4 cells, ACh EC80, Fluo-8 calcium fluorescence; at 3 µM; stronger effect = higher value.
In general, inhibition refers to the drop in the measured response relative to a control, in per cent. On to `COc1ccc(NC(=O)N(C)C[C@@H]2OCc3cn(nn3)CCCC(=O)N([C@H](C)CO)C[C@H]2C)c(OC)c1`, for which the inhibition was 8.28% (inactive). Turning to `O=C(N/N=C/c1sc(N2CCCCC2)nc1-c1cccs1)c1cccnc1`, the inhibition is -11.5% (inactive). Then `CCNc1nc(Oc2ccc(C(=O)OC)cc2)nc(N2CCOCC2)n1`, with 2.43% (inactive).

For the compound `COc1cc(/C=C(/NC(=O)c2ccccc2)C(=O)Nc2cccc(O)c2)c([N+](=O)[O-])cc1OC`, the inhibition is -11.4% (inactive). As for `CCN1/C(=C\c2ccc3ccccc3[n+]2CC)Sc2cc(C)ccc21`, the inhibition was 34% (active). Turning to `CSc1nc2nc(-c3cccc(C(F)(F)F)c3)ccn2n1`, the inhibition was -1.52% (inactive). With `CC[C@@H]1Cc2cc(O)ccc2C2=C1c1ccc(O)cc1C[C@H]2CC`, the inhibition was 72.5% (active). For `Cn1c(CCC(=O)Nc2ccccc2F)nnc1SCC(=O)Nc1ccccc1Cl`, the inhibition was -10.1% (inactive). Then `Cc1cccc2cc3c(N)c(C(=O)N4CCCc5ccccc54)sc3nc12`, with 26.9% (active); and `O=C(NCc1ccccc1)[C@H]1C[C@@H]1[C@H](NP(=O)(c1ccccc1)c1ccccc1)c1ccccc1`, with -6.36% (inactive).

`CCc1nc2c(OCc3ccc(C(F)(F)F)cc3)cccn2c1N(C)C(=O)CC(C)C`: the inhibition was 3.96% (inactive). As for `COc1cc(SC#N)ccc1N=Cc1c(C)[nH]n(-c2ccc(C)cc2)c1=O`, the inhibition is 39.7% (active). For `COCCn1c(C)cc(C(=O)CN2c3cccc4cccc(c34)S2(=O)=O)c1C`, the inhibition was -7.15% (inactive). Then `C=CCC1(CC=C)CCCN1C(=O)c1cc(COc2ccc(-n3cncn3)cc2)on1`, with 28.6% (active). Then `CCCCOc1ccc(C(C)(O)CCN2CCOCC2)cc1` (stereo not given), with 3.58% (inactive); and `Cc1ccc(C(=O)NCC(=O)OCc2nnc(-c3ccccc3)o2)cc1`, with 8.37% (inactive); and `Cc1cccc(C)c1NC(=O)C(c1cccc2ccccc12)n1c(=O)c(-c2ccco2)nc2ccccc21` (stereo not given), with -2.98% (inactive). Next, `C#C[C@]1(O)CC[C@H]2[C@@H]3CCC4=CC(=O)CC[C@@H]4[C@H]3CC[C@@]21CC`: -4.91% (inactive) and 3.68% (inactive); `CN1CCC[C@@H]1CCO[C@](C)(c1ccccc1)c1ccc(Cl)cc1`: 97.7% (active). Turning to `CCOC(=O)C1CCN(C(=O)Cn2nc(C)c3c(C)n(-c4ccccc4)nc3c2=O)CC1`, the inhibition was 9.38% (inactive). For the compound `O=C(O)CC12CC3CC(C1)CC(n1ncc(NCc4ccc(F)cc4)c(Cl)c1=O)(C3)C2`, the inhibition was 4.05% (inactive).

With `O=C(CNS(=O)(=O)c1ccc2c(c1)OCCCO2)N1CCN(c2ccc(F)cc2)CC1`, the inhibition is -7.25% (inactive). As to `CN(C)CCOC(=O)C(c1ccccc1)C1(O)CCCC1` (stereo not given), the inhibition was 98% (active). Then `Cc1cccc(C)c1NC(=O)c1ccc(CN2CCc3ccccc3C2)cc1`, with 12.8% (inactive). As to `CCNC(=O)C1(C)CCN(Cc2ccc(C(=O)OCC)o2)C1` (stereo not given), the inhibition was 3.23% (inactive). Then `O=C(NCCCc1ccccc1)c1cc(COc2c(F)cccc2F)on1`, with -4.04% (inactive); and `CCc1cc2c(NC3CCCC3)ncnc2s1`, with 11.2% (inactive). Next, `Cc1cc(=O)[nH]c(N/N=C/c2ccc3c(c2)OCCO3)n1`: 29.5% (active); `Cc1ccc(C(=O)NCC(c2cccs2)N(C)C)cc1S(=O)(=O)N1CCOCC1` (stereo not given): 8.72% (inactive); `COc1ccccc1NC(=O)COC(=O)Cc1ccc(S(=O)(=O)N2CCCCC2)s1`: -3.41% (inactive). For the compound `COc1ccc(NC(=O)N(C)C[C@H]2Oc3ccc(NC(=O)C4CC4)cc3C(=O)N([C@H](C)CO)C[C@@H]2C)cc1`, the inhibition is -10% (inactive). Regarding `O=C(CN1CCN(Cc2ccccc2)CC1)NC(c1ccccc1)c1ccccc1`, the inhibition is 44.7% (active). Then `COc1ccc(S(=O)(=O)N2CCN(c3cnccn3)CC2)cc1`, with 5.44% (inactive); and `CN(C)CCOC1c2ccccc2-c2ccccc21`, with 3.09% (inactive); and `CC1(C)Cc2cccc(OCC(=O)N3CCN(c4ccc([N+](=O)[O-])cc4)CC3)c2O1`, with -2.84% (inactive).

For `CC(=O)c1c(C)[nH]c(C(=O)OCC(=O)Nc2c(C)cccc2C)c1C`, the inhibition was 4.68% (inactive). Turning to `Cc1cc(-c2nnc(SCC(=O)Nc3ccc(F)cc3)n2N)n[nH]1`, the inhibition is 8.94% (inactive).

On to `Cc1ccc(OCCCC(=O)N2CCOCC2)c(C)c1`, for which the inhibition was -1.8% (inactive). In the case of `O=S(=O)(c1cccc(-c2cn3ccccc3n2)c1)N1CCCC1`, the inhibition was -2.49% (inactive).

As to `COc1ccc(NC(=O)CCn2ccnc2)c(OC)c1`, the inhibition is 4.14% (inactive). Then `CC1=NN(c2cccc(Cl)c2)C(=O)C12CC(C)=C(C)CS2` (stereo not given), with -0.34% (inactive); and `CN(C)C1=NC[C@H](Cc2ccccc2)N1CCc1ccc(F)cc1`, with -0.99% (inactive); and `O=[N+]([O-])/C=C/c1ccc2c(ccn2Cc2ccccc2)c1`, with 51% (active).

For `Cc1cc(OCCN2CCCC2)ccc1C(C)C`, the inhibition was -0.72% (inactive).

Turning to `CC1CCN(C(=O)c2ccc(S(=O)(=O)Cc3cc(F)ccc3F)c([N+](=O)[O-])c2)CC1`, the inhibition was -7.53% (inactive).

As for `COC(=O)c1cc(S(=O)(=O)N2CCC(C(N)=O)CC2)oc1C`, the inhibition is -3.75% (inactive).

With `Cc1cc(S(=O)(=O)N2CCOCC2)ccc1OCC(=O)Nc1cccc(C(F)(F)F)c1`, the inhibition was 14.2% (inactive). Then `Cc1cc(CN(C)C(=O)c2cc(COc3ccc(C)c(C)c3)on2)n[nH]1`, with -2.16% (inactive); and `CC(C)c1cc(C(=O)N(C)C2CCCN(Cc3ccccc3F)C2)n(C)n1` (stereo not given), with -12.6% (inactive); and `CCCOCC(O)CC(CC)C(=O)NNC(=S)Nc1ccccc1` (stereo not given), with -8.64% (inactive). For `COc1ccc(OCC(=O)Nc2cc(C)c(Cl)cc2OC)c([N+](=O)[O-])c1`, the inhibition is -4.9% (inactive). Regarding `Cc1nc2sc(C(=O)c3ccccc3)c(N)c2c2c1CCCC2`, the inhibition is 29.8% (active). For `CCN1CCN(C(=O)c2ccc(CN(c3ccc(C)c(C)c3)S(C)(=O)=O)cc2)CC1`, the inhibition was -4.91% (inactive). Then `COC(=O)c1ccc2nc(-c3cccc(Br)c3)c(Cc3ccc(OC)cc3C)n2c1`, with 1.2% (inactive). Next, `Cc1c(Cl)cccc1NC(=O)CSc1ccc(-c2cccnc2)nn1`: 4.65% (inactive). Next, `COc1ccc(C(CNC(=O)c2cccc(S(=O)(=O)Nc3ccc(Br)cc3)c2)N(C)C)cc1` (stereo not given): 1.87% (inactive); `Cc1ccc(C)c(NC2=NCC(=O)N2c2ccc3c(c2)OCCO3)c1`: 5.91% (inactive); `CC12CCCCC1=CC(=O)CC2` (stereo not given): 2.52% (inactive). `CCN(Cc1ccccc1)C(=O)CSc1nc(C)cc2c1C(=O)OC2`: the inhibition was 8.21% (inactive). Take `COC(=O)[C@@H](NC(=O)Nc1cc(Cl)ccc1C)C(C)C`: the inhibition is 8.25% (inactive). Next, `CCc1cc(C(c2ccccc2OC)N2CCOCC2)c(NC(=O)c2ccccc2)s1` (stereo not given): -6.12% (inactive). For the compound `CN(C)c1ccc(CSc2ccccc2)cc1`, the inhibition was -16.2% (inactive). Turning to `Clc1ccc(C=NC23CN4CN(CN(C4)C2)C3)cc1`, the inhibition was -1.64% (inactive). In the case of `COc1ccccc1C1SCCN1C(=O)c1ccc([N+](=O)[O-])cc1` (stereo not given), the inhibition is 57% (active). On to `CC(C)Cc1cc(C(=O)Nc2cc(Br)ccc2O)no1`, for which the inhibition was -14.2% (inactive). As to `COc1ccc(-c2nc(N)sc2C2(O)C(=O)Nc3c(Br)cc(F)cc32)cc1OC` (stereo not given), the inhibition was -0.95% (inactive). Next, `CC(C)(C)NC(=O)COc1ccc(CNc2ccc3[nH]c(=O)[nH]c3c2)cc1`: -1.92% (inactive); `COC(CCN(C)C)(c1ccccc1)c1ccccc1`: 3.06% (inactive).

Regarding `CSc1ccc(S(=O)(=O)N2CCC(C(=O)NCc3ccncc3)CC2)cc1`, the inhibition is -10.4% (inactive). Consider `Cc1ccc(NC(=O)C(C)OC(=O)C2CC3CCCC(C2)C3=O)cc1S(=O)(=O)N1CCOCC1` (stereo not given), for which the inhibition was -3.85% (inactive). Next, `COc1cc(OC)c2ccc(=O)oc2c1C(CCN1CCN(c2ccccc2)CC1)c1ccc2c(c1)OCO2` (stereo not given): 4.01% (inactive). Then `Cc1cc(C)c(S(=O)(=O)c2cc(F)ccc2C)c(=O)[nH]1`, with 1.71% (inactive). Next, `Clc1cc(NC2CCCCC2)ncn1`: 98.6% (active); `O=C1CCc2cc(S(=O)(=O)Nc3ccc(C(F)(F)F)cc3)cc3c2N1CC3`: -14.8% (inactive); `COc1cccc(CNC(=O)CCC2CCCN(Cc3ccc(OC(F)F)cc3)C2)c1` (stereo not given): 8.05% (inactive).
